Screening results (PubChem BioAssay)
HepG2 viability = counter-screen for TGF-b inhibitors: cytotoxicity in HepG2 cells; Potency, µM (series often up to 46.1 µM), without a hit: at the top dose activity change, negative = cytotoxicity, usual class: cytotoxic; hit rate 0.76% among 410,000; HepG2 CAGA-GFP viability, ATP luminescence, 18 h; AID 588856; further: potency means the concentration at half of the fitted maximal effect
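HepG2 CAGA-GFP cells (1000/well, DMEM with 1% FBS) received compound, then TGF-beta at 500 pg/mL final, and were incubated 18 hours at 37 degrees C. Viability was read by CellTiter-Glo luminescence. Media-only wells were set as complete cell-killing and DMSO as no toxicity.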
ATXN viability = cell viability loss in ATXN counter-screen | Potency, µM (highest dose often 56.7 µM), actives largely listed as cytotoxic | S2 cells (HEK-293 line with an ATXN2-luciferase reporter) viability, CellTiter-Fluor protease fluorescence, 24 h | hit rate 0.49% among 400,000; further: potency means the concentration at half of the fitted maximal effect; nearly all actives have a fitted effect of over 40% in size
ATXN2 expr inh = reduces ATXN2 reporter expression in HEK-293 cells; HEK-293 ATXN2-luciferase reporter, luminescence, 24 h; Potency, µM (top dose mostly 57 µM), for inactives: top-dose activity change, negative = inhibition, usual class: inhibitors; hit rate 0.72% among 360,000; AID 1745845; further: potency means the concentration at half of the fitted maximal effect; on the % scale 0 is the no-effect control and ±100 the full control effect; nearly all actives have a fitted effect of over 55% in size
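qHTS (up to 57 uM final) was run with 24 h compound exposure of reporter cells at 37 °C. Each well was multiplexed: SteadyGlo luminescence measured ATXN2-luciferase expression after a fluorogenic Gly-Phe-AFC viability readout (25 uM final).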
IL-1B inflam inh = blocks inflammasome-driven IL-1 beta release. THP-1 LPS/ATP IL-1B secretion, AlphaLISA, 16 h; stronger effect = lower value. activity change, % at 57.5 µM. hit rate 4.7% among 360,000. AID 743279; in the data active means activity change below about -50%; inconclusive means mostly about -30% to -49%; further: on the % scale 0 is the no-effect control and ±100 the full control effect
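THP-1 cells pretreated 1 hr with compounds (up to 57.5 uM final), then stimulated with LPS (250 ng/mL final) plus ATP (1.25 mM final); secreted IL-1B measured by AlphaLISA after 16 hr, decreased signal indicating inhibition.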
TGFb SMAD3 inh = blocks TGF-b signaling | AID 588855 | hit rate 1.2% among 410,000 | Potency, µM (highest dose often 46.1 µM), for the others: top-dose activity, negative = inhibition, hits mostly inhibitors | HepG2 CAGA-GFP TGF-b/SMAD3 reporter, GFP fluorescence, 18 h; TGF-beta stimulated, 500 pg/mL final; further: potency means the concentration at half of the fitted maximal effect; on the % scale 0 is the no-effect control and ±100 the full control effect; nearly all actives have a fitted effect of over 65% in size
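Per well, imaged GFP fluorescence of HEPG2 CAGA-GFP cells gives the signal; cells get compound, then TGF-beta (500 pg/mL final), 18 h at 37 degrees C; %Activity versus -TGF-beta and +DMSO controls.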
Numbers without * were called inactive; i = inactive; u = inconclusive; x = not tested or not shown; [ ] = dose if it differs, or a comment. An excerpt weighted towards active compounds, which were near 5.7% of everything screened. Unless noted, the call rests on the fitted dose curve; in most records, active means well fitted curve in the direction sought with a large enough effect; inconclusive means small, poorly fitted or top-dose-only effect, or another doubt; inactive means no such curve, though single readings can be large; an effect the other way counts as inactive or inconclusive.

SMILES	HepG2 viability	ATXN viability	ATXN2 expr inh	IL-1B inflam inh	TGFb SMAD3 inh
COc1cccc(/C=N/Nc2cc(Cl)nc(C)n2)c1O	-0.3%	u	x	13.5	-1.6%
COc1ccc(-n2ccn(CC(=O)Nc3ccccc3C(F)(F)F)c(=O)c2=O)cc1OC	4.8%	x	x	x	16.1%
CCCCN(CC)CCNC(=O)c1cc2c(=O)oc3ccc(C)cc3c2s1	-4.3%	i	1.1%	x	-3.4%
C=CCNC(=O)N1CCc2[nH]c3ccc(F)cc3c2C1	6.8%	i	x	-6.9	17.7%
O=C(CCCOc1ccc(Cl)cc1Cl)N/N=C/c1ccccc1O	-34.5%	u	25.1µM*	0.0	u
CCCCCCSc1cccc(-c2nc3ccc(C)cn3c2NC2CCCCC2)c1	-28.9%	i	-11.0%	-4.2	-2.8%
O=C(c1ccccc1)c1c[nH]cc1-c1ccccc1	-2.6%	i	2.1%	1.0	9.7%
FC(F)(F)c1cccc(N2CCN(C(=S)NC3CCCC3)CC2)c1	-28.6%	i	u	-57.1*	u
O=[N+]([O-])c1cccc(NC(=S)NCc2ccncc2)c1	-17.3%	u	-11.3%	28.9	-6.7%
COCCCNc1ncnc2sc(C(=O)N3CCCCC3)c(C)c12	x	i	x	x	x
COc1cc(NC(=O)c2cc(Cl)ccc2Cl)ccc1NC(=O)c1cc2ccccc2o1	-27.6%	x	31.6µM*	x	-20.7%
CCn1nc(-c2ccccc2C)nc2c(=O)n(C)c(=O)nc1-2	0.631µM*	x	x	x	0.891µM*
CCN(CC)CC(=O)Nc1sc2c(c1C(=O)c1ccccc1OC)CCC2	-21.6%	u	-29.8%	-53.4*	u
O=c1cc(CN2CCN(C/C=C/c3ccccc3)CC2)c2cc(O)c(-c3ccccc3)cc2o1	-14.3%	i	-25.0%	u	-2.4%
COc1ccc(-c2nn(-c3ccc(F)cc3)c3c2cnc2cc4c(cc23)OCO4)cc1	-7.5%	i	12.2%	x	0.0%
O=C(Nc1nc2n(n1)C(c1ccc(F)cc1)C=C(c1ccc(Cl)cc1)N2)c1ccc([N+](=O)[O-])cc1 (stereo unspecified)	-31.7%	i	9.5%	x	-19.0%
COc1cc(C2c3cc4c(cc3C(OC3OC5COC(c6cccs6)OC5C(O)C3O)C3COC(=O)C23)OCO4)cc(OC)c1O (stereo unspecified)	-17.3%	u	0.316µM*	15.5	23.2%
Cc1ccccc1NC(=O)CSc1nc(-c2ccco2)nc2cc(=O)[nH]n12	-5.7%	i	17.3%	x	-22.3%
CC(C)C(=O)Nc1cccc(NC(=O)c2ccc(Cl)cc2Cl)c1	1.4%	i	0.3%	-59.4*	0.6%
Cc1ccc(CNc2ccc3c(c2)OCO3)cc1	12.6µM*	i	31.7%	-93.2*	-0.8%
O=[N+]([O-])c1cccc(-c2nc3ccccc3s/c2=N/O)c1	-36.8%	i	-21.3%	-81.1*	-2.3%
CC(C)N1C[C@@H](Sc2ccccn2)C[C@H]1C(=O)Nc1ccc2c(c1)Nc1ccccc1CC2	x	i	x	x	x
COc1ccccc1-c1cc(NC(C)=O)c2ncc(-c3cccc(C(F)(F)F)c3)n2c1	15.8µM*	u	-32.5%	-4.0	u
CC(C)(C)c1ccc(/C=N/OCC(=O)NCc2ccc(F)cc2)cc1	-1.2%	i	-16.7%	-69.2*	-29.4%
COc1ccc(CN2CCOc3ccc(CN4CCC(Oc5cccnc5)CC4)cc3C2)cc1	x	i	x	x	x
CC1CCN(S(=O)(=O)c2ccc3c(c2)oc(=O)n3CC(=O)N2c3ccccc3CC2C)CC1 (stereo unspecified)	-10.1%	i	4.0%	-22.2	1.2%
N#CCSc1nc2ccccc2c2nc3ccccc3n12	-31.6%	u	-1.1%	-89.2*	u
